Bioassay records from PubChem.
Most compounds without a hit are left out; they make up all but 1.1% or so of the library.
BCR signal inh: qHTS Assay to Find Inhibitors of Chronic Active B-Cell Receptor Signaling | 0.05% of 340,000 active | AID 493014, 2011 | ABC-DLBCL IkBa-CBG/CBR reporter, luminescence ratio, 4 h | Potency, µM (doses to about 46.1 µM), hits mostly inhibitors; active = well fitted inhibition curve with a large enough effect in the signal ratio, with a control signal flat, not every such curve was filed as active; inconclusive = small, poorly fitted or top-dose-only effect, or effect the other way, or a change in a side signal; the % refers to the signal ratio
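Compounds up to 46 uM were incubated four hours with TMD8 cells whose green CBG68 luciferase is fused to IkappaBalpha; red CBR luminescence normalised the signal, and concentration-effect curves were fitted to fusion, red and ratio data.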
ALOX12 inh: Primary qHTS assay for inhibitors of human arachidonate 12S-lipoxygenase (ALOX12): Round 2; purified 12hLO, xylenol orange hydroperoxide absorbance; Potency, µM (highest dose often 108 µM), hits mostly inhibitors; 1.1% of 580,000 active; AID 1671190, 2021
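Purified human 12hLO at 150 nM in 25 mM Hepes, 0.01% Triton X-100, pH 7.0, preincubated 15 min at room temperature with compound. Reaction started with 40 uM arachidonic acid, 30 min at room temperature. Hydroperoxide measured by Fe-xylenol orange, 573/405 nm absorbance ratio.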
Apoferritin bind: qHTS Assay for Identification of Novel General Anesthetics; 0.074% of 350,000 active; apoferritin/1-aminoanthracene competitive binding, fluorescence; Ferritin light chain (Equus caballus), P02791; Potency, µM (series often up to 77.5 µM), actives largely listed as inhibitors; note: nearly all actives have a fitted effect of over 20% in size
Target sequence (P02791 2-175 limits assumed): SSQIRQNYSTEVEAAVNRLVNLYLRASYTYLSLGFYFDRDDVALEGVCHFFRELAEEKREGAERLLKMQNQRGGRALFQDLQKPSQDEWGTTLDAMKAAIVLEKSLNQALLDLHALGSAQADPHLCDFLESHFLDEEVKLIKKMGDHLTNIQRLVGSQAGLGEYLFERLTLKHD
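Probe: 1-aminoanthracene (50% saturated, PBS). Protein: horse-spleen apoferritin, 10 uM. Incubation: 10 min, room temperature. Detection: 380 nm excitation, 535 nm emission. Analysis: normalized response, four-parameter Hill.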
Glioma ERSR ind: qHTS for Inducers of the Endoplasmic Reticulum Stress Response (ERSR) in Human Glioma: qHTS. U87-MG GRP78 promoter luciferase reporter, 16 h. Potency, µM, usual class: activators. AID 602332, 2012. 0.02% of 420,000 active; note: series mostly up to about 76 µM; nearly all actives have a fitted effect of over 35% in size
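ERSR induction read as luciferase luminescence (Bright-Glo, 10 min at room temperature) in stably transfected human U87-MG glioma cells exposed to compounds for 16 h, using GRP78 as sensor.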
Numbers stand for hits; . = inactive; ? = inconclusive; / = no result shown; ! = repeats disagree. Unless noted, calls come from the whole dose curve; as a rule, active = well fitted curve in the direction sought with a large enough effect; inconclusive = small, poorly fitted or top-dose-only effect, or another doubt; inactive = no such curve, though single readings can be large; an effect the other way counts as inactive or inconclusive.

SMILES	BCR signal inh	ALOX12 inh	Apoferritin bind	Glioma ERSR ind
CCOc1ccc(C(=O)NCc2coc(-c3cccs3)n2)cc1	/	.	/	/
CCOC(=O)CSc1nc2ccc(NC(=O)c3ccc(Cl)cc3)cc2s1	/	.	.	.
CC1CCN(C(=S)NCCc2ccccc2)CC1	?	.	.	.
CC1=C(C(=O)c2ccccc2)C(c2cccc(Oc3ccc(Cl)cc3)c2)NC(=O)N1 (configuration not stated)	/	.	/	/
Cc1ccc(OCCN2CCCC2)cc1	.	.	.	.
CC1=C(C(=O)Nc2ccc(CC(=O)NCc3ccc(OC(C)C)cc3)cc2)SCCO1	?	.	?	.
CCCCOP(=O)(OCCCC)C1(NS(=O)(=O)c2ccccc2)C=CC(=O)c2ccccc21 (configuration not stated)	?	16µM	?	.
O=C(O)c1ccc2c(c1)c(C(C(=O)O)N1CCN(c3ncccn3)CC1)cn2Cc1ccccc1 (configuration not stated)	/	.	/	/
Cc1cccc(C)c1OCCn1c(C2CC(=O)N(c3cccc(Cl)c3)C2)nc2ccccc21 (configuration not stated)	/	.	.	.
CCOc1cccc(CN2CC[C@@](C)(O)[C@H](N3CCCC3)C2)c1	/	.	/	/
COc1ccc(-c2ccc(CCC(=O)O)n2Cc2ccco2)cc1	?	?	.	.
CC(C)(C)Cc1nnc(NC(=O)Cc2cccs2)s1	.	45µM	.	.
O=c1cc(-c2ccc(OCc3ccccc3)cc2)oc2cc(OCc3ccccc3)cc(OCc3ccccc3)c12	.	35.5µM	/	.
CCCCNc1nc(-c2ccc3c(c2)CC(=O)N3)cs1	/	32µM	/	/
Cc1ccc(S(=O)(=O)c2c(C)c(C)n(Cc3ccco3)c2N)cc1	/	44.7µM	/	/
CC(C)(C)NC(=O)C(c1ccc(-c2ccccc2)cc1)n1c(=O)c(-c2ccco2)nc2ccccc21 (configuration not stated)	/	40µM	/	/
CCn1nccc1C(=O)N1CCC2(CC1)NC(=O)N(c1cccc(F)c1)N2	/	4µM	/	/
CCCCC(CC)CNC(=O)CCC(=O)NC1CCCCCCCCCCC1 (configuration not stated)	/	.	/	/
c1ccc(C2=Nn3c(nnc3-c3cc(-c4ccccc4)n[nH]3)SC2)cc1	12µM	.	?	.
CCc1nnc(NC(=O)c2cc(-c3ccccc3)nc3ccccc23)s1	/	.	/	/
Cc1nn(CCc2nc(-c3ccco3)cs2)c2[nH]c(=O)cc(C(F)(F)F)c12	.	7.94µM	?	.
COc1ccc(-c2c(C(=O)O)sc3c2NC(=O)CC32C(=O)N(C)c3ccc(C(C)C)cc32)cc1 (configuration not stated)	/	.	/	/
O=C(CN1CCN(c2ccc(O)cc2)CC1)NC(c1ccccc1)c1ccccc1	.	22.4µM	.	.
O=S(=O)(c1ccc(F)c(F)c1)N1CCN(Cc2ncc(-c3ccc(F)cc3)o2)CC1	/	.	/	/
O=C(COC(=O)Cn1cnc2ccccc2c1=O)Nc1ccc(Cl)cc1	.	.	?	.
SMILES	BCR signal inh	ALOX12 inh	Apoferritin bind	Glioma ERSR ind
N#Cc1cccc(CNS(=O)(=O)Cc2ccccc2)c1	/	.	/	/
CCOC(=O)c1cnn(-c2ccc(OC)cc2)c1C1CCN(C(=O)OC(C)(C)C)CC1	/	14µM	.	.
O=c1[nH]cccc1NS(=O)(=O)c1ccccc1Cl	/	35.5µM	/	/
COc1cccc(NC(=S)N(Cc2ccc(C(=O)O)cc2)Cc2ccc(OC)c(OC)c2)c1	.	.	.	.
O=C(Nc1nc(COc2ccccc2)cs1)C12CC3CC(CC(C3)C1)C2	?	28µM	.	.
CC1=NOC(=O)/C1=C\c1ccc(-c2ccc(Br)cc2C(=O)O)o1	.	?	.	.
Clc1cc(Br)ccc1OCCn1ccnc1	.	0.71µM	.	.
CCOC(=O)c1ccc(NC(=O)CNC(=O)C23CC4CC(CC(C4)C2)C3)cc1	.	.	?	.
Cc1ccc(C(=O)NC(=S)NCC2CCCO2)cc1Br (configuration not stated)	.	28.2µM	.	.
CCCN1CNC(=S)N(c2ccc(C(=O)OCC)cc2)C1	.	.	.	.
CN1C(=O)N(C)C2(CCN(CCOc3ccc(F)cc3)C2)C1=O (configuration not stated)	/	50µM	/	/
CCSC(=O)NC12CC3CC(CC(C3)C1)C2	/	.	8.9µM	.
Cc1ccc(S(=O)(=O)N2CCN(CCNC(=O)c3ccc(C(F)(F)F)cc3)CC2)cc1	/	16µM	/	/
S=C(NCCSc1ccc(Cl)cc1)Nc1cccc(Cl)c1	/	35.5µM	/	/
COc1ccc(C2(C(=O)NC3CCCc4c3[nH]c3ccccc43)CCOCC2)cc1 (configuration not stated)	/	35µM	/	/
COc1ccc(-c2nc(S(=O)(=O)c3ccc4c(c3)OCCO4)c(N3CCN(C)CC3)o2)cc1	/	35.5µM	/	/
CCN(CC)C(=O)c1cc2sc3ccccc3c2s1	?	16µM	?	.
CCc1ccc(CNC(=O)c2cc3cc(C)ccc3[nH]2)cc1	/	35µM	/	/
COCCNc1nc(NCc2ccccc2)c2cnn(C)c2n1	.	.	.	.
N#Cc1nc(-c2ccccc2Cl)oc1NC1CCCCC1	/	.	/	/
CCCCOc1ccc(NC(=O)C(=O)NCCCn2ccnc2)cc1	?	.	?	.
CCOC(=O)c1cc(NC(=O)c2cccc(-c3cc4ccccc4oc3=O)c2)ccc1N1CCOCC1	/	8.9µM	/	/
O=C(NCc1c[nH]c2ncccc12)c1ccccc1	/	.	/	/
O=C1CC2CCN(C(=O)c3ccccc3)CC2CCN1 (configuration not stated)	/	50µM	/	/
Cc1ccc(-c2cc(C(=O)O)c3ccccc3n2)o1	/	11.2µM	/	/
SMILES	BCR signal inh	ALOX12 inh	Apoferritin bind	Glioma ERSR ind
CN(C)CCNc1oc(-c2ccc(F)cc2)nc1S(=O)(=O)c1ccc2c(c1)OCCO2	/	31.6µM	/	/
Fc1ccc(-c2nc3ccc(Br)cn3c2Cc2ccccc2C(F)(F)F)cc1	/	18µM	/	.
Oc1ccc(-c2csc(Nc3cccc(O)c3)n2)cc1	/	40µM	/	/
O=C(NC(=S)NCCO)c1cn(-c2ccccc2)nc1-c1ccccc1	.	40µM	.	.
Cc1ccc(CNC(=O)c2cc(COc3c(F)cccc3F)on2)s1	?	.	13µM	.
CC(Cc1cccs1)N(Cc1ccccc1)C(=O)c1cccc(S(=O)(=O)N(C)C)c1 (configuration not stated)	/	.	/	/
COc1cccc(CN2CCCCCCNC(=O)CC2c2ccccc2)c1OC (configuration not stated)	/	.	/	/
Cc1ccc(C(=O)CNc2cc(C)ccc2C)cc1	?	.	.	.
O=C(Nc1ccon1)c1sc2cccc(Cl)c2c1Cl	/	.	/	/
Cc1oc2c(c1C(=O)N1CCN(C3CCCC3)CC1)CN(Cc1cccc(F)c1)CC2	/	8.9µM	/	/
CCCCCNC(=O)C(C1CC1)n1c(=O)c(-c2ccco2)nc2ccccc21 (configuration not stated)	/	35.5µM	/	/
COc1ccc(S(=O)(=O)N2CCCC2C(=O)Nc2nnc(-c3cccnc3)s2)cc1 (configuration not stated)	.	40µM	.	.
Cc1cccc(NC(=S)NC2CCCCCC2)c1C	.	50µM	.	.
C[N+](C)(C)CCSSCC[N+](C)(C)C	/	4µM	/	/
CCCNC(=O)CN(C)C(=O)CCCc1c[nH]c2ccccc12	/	.	/	/
COc1cccc(C(=O)N2CCC3(CC2)NC(=O)N(c2ccc(F)cc2)N3)c1OC	/	4µM	/	/
O=C(NNc1ncnc2c1cnn2-c1ccccc1)C1CCCCC1	/	.	/	/
CN1CCN(c2nc(-c3ccc(Cl)s3)cs2)CC1	.	8.9µM	.	.
